Compound activity (PubChem BioAssay)
The list is not random: actives were taken first. Their share in the collection is about 2%.
VLA-4 inh – inhibition in a human VLA-4 binding assay. P13612. VLA-4 expressing cells, ligand binding flow cytometry. inhibition, % (about 7 µM as worked out from the volumes in the protocol). 0.2% of 330,000 active. AID 2557; in the data active = inhibition above about 50%
PG9 Ab binder – PG9 antibody binding by small molecule | TR-FRET gp120-PG9 antibody binding | 0.43% of 360,000 active | inhibition, % at 6.7 µM; in the data active = inhibition above about 8.5%
ABCB6 inh 2 – inhibitors of human ABC transporter ABCB6; fluorescence ratio to DMSO, % at 10 µM; K562-ABCB6 porphyrin accumulation, flow cytometry, 1 h; hits give low values; AID 602162; 0.19% of 360,000 active; Q9NP58;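 active = fluorescence ratio to DMSO below 75%, the collection mean minus 3 SD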;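 also: signal is porphyrin accumulated inside mitochondria; 100% equals median channel fluorescence of DMSO control wells; lower ratio means ABCB6 inhibition with less porphyrin fluorescence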
Target sequence (Q9NP58 whole entry, looked up): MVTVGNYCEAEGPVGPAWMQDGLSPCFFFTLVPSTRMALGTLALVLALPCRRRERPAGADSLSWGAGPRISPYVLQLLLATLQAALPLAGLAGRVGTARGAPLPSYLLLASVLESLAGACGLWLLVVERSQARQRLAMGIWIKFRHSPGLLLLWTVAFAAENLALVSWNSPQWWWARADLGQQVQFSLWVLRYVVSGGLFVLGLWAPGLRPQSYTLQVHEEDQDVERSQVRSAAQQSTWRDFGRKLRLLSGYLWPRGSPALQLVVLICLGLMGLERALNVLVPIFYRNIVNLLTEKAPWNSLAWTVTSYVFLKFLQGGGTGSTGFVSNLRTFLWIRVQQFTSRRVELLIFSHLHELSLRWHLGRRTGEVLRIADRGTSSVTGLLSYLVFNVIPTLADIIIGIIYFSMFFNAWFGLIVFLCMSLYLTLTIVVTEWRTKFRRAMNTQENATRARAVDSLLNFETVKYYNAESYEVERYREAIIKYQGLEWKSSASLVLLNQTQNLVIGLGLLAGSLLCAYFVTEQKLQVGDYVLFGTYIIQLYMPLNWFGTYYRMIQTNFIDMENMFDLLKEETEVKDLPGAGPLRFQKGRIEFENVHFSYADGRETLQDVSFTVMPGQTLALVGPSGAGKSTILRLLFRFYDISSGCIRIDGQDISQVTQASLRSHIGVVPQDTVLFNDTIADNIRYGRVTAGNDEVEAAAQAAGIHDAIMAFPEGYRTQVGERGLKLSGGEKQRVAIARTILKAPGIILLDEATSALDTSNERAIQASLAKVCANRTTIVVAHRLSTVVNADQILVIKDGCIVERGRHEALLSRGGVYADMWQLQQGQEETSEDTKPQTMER
NR1D1 modulator – Rev-erb alpha (human) modulation; Rev-erbα–FITC-DNA binding, fluorescence polarization, 90 min; 0.79% of 370,000 active; P20393; activity, % at 10 µM;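 active = activity above about 14%, limit read from the data; passing the limit was not always enough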;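 also: 0% = DMSO wells with 35 nM protein and 100% = DMSO wells with 750 nM protein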
Exocytosis inh – lytic granule exocytosis inhibition. TALL-104 LAMP-1 surface exposure, flow cytometry; cells stimulated with thapsigargin and PMA. inhibition, % at 10 µM. 0.66% of 360,000 active;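 active = inhibition above about 55%, limit read from the data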
VLA-4 allo CP – confirmation of allosteric modulators of human VLA-4 integrin. shares compounds with VLA-4 inh. U937 cells, HUTS-21 LIBS mAb binding, flow cytometry; LDV ligand present at threefold Kd. inhibition, % at 6.7 µM. 2% of 1,300 active. AID 2813; in the data active = inhibition above about 40%;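 also: 0% = ligand without compound and 100% = no ligand background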
* hit, by the source's call; . = no result shown.

SMILES	VLA-4 inh	PG9 Ab binder	ABCB6 inh 2	NR1D1 modulator	Exocytosis inh	VLA-4 allo CP
Cc1ccc(-c2nnc(SCC(=O)Nc3ccc4c(c3)OCCO4)n2-c2ccc(C)cc2)cc1	.	.	.	-8.3	.	.
NC(=O)[C@H]1OC(O)[C@H](O)[C@@H](O)[C@@H]1O (stereo partly drawn)	.	.	.	4.2	.	.
Cc1cc(NS(=O)(=O)c2ccc(NC(=O)CSc3nnc(-c4ccccn4)n3Cc3ccco3)cc2)nc(C)n1	.	.	.	9.7	.	.
Clc1ccccc1OCc1nn2c(-c3ccncc3)nnc2s1	26.6	0.6	103.0	3.8	1.2	.
CN(C)CCOc1ccc(C(C)(C)c2ccccc2)cc1	-0.1	-1.9	100.0	-1.1	-4.7	.
COc1cccc(-c2cc(C(=O)Nc3c(C)nn(Cc4ccccc4)c3C)no2)c1	12.4	.	95.0	4.4	-0.6	.
O=C(O)CCS(=O)(=O)c1nc(-c2cccs2)cc(C(F)(F)F)n1	-6.2	-0.1	103.0	-1.6	8.9	.
CCOc1cccc(N2C(=O)CC(N(CCc3ccc(OC)c(OC)c3)C(=O)CC)C2=O)c1 (stereo not drawn)	7.3	1.3	100.0	2.5	-1.6	-8.5
COc1ccc(/C=C(\C#N)c2nc3ccccc3[nH]2)cc1O	.	-6.5	105.0	-1.3	31.1	.
CSc1ccccc1C(=O)C1CCCN(S(=O)(=O)N(C)C)C1 (stereo not drawn)	51.5*	1.4	92.0	-6.7	-1.6	-10.4
Fc1ccc(-c2csc3ncnc(N4CCN(Cc5ccccc5)CC4)c23)cc1	-5.7	1.7	100.0	4.0	1.0	.
Cc1cc(C)cc(NC(=O)OC2CCC23CCCCC3)c1 (stereo not drawn)	.	.	.	1.6	.	.
COc1ccc(NC(=O)c2sc3nc(Cc4ccccc4)cc(C(F)(F)F)c3c2N)cc1OC	0.6	-1.6	97.0	4.3	-4.8	.
Cn1c(NC(=O)c2ccc(C(C)(C)C)cc2)cc(=O)n(C)c1=O	52.6*	0.2	94.0	-4.8	-0.7	4.0
Cc1ccc(C(=O)c2ccc(C)cc2)cc1	0.8	-2.0	98.0	1.9	-1.7	.
Cc1ccc(CN2C(C(=O)NC3CCCC3)CSCCS2(=O)=O)cc1 (stereo not drawn)	.	.	.	-3.0	.	.
CC1CCCC(NC(=O)COC(=O)c2cccc(S(=O)(=O)N3CCCCC3)c2)C1C (stereo not drawn)	-21.3	-0.1	90.0	-0.5	-8.1	.
CC(C)NC(=O)c1cc2c(=O)n3ccccc3nc2s1	-2.1	-0.7	79.0	0.4	-1.8	.
CNS(=O)(=O)c1cccc(C(=O)OCC(=O)NC2CCCC(C)C2C)c1 (stereo not drawn)	-12.1	1.2	96.0	-6.2	-0.9	-1.1
O=C(CNc1ccccc1)N/N=C/c1c(O)ccc2ccccc12	50.3*	1.3	101.0	-2.3	4.8	-2.8
O=C(O)c1ccc2c(c1)N(Cc1cccc(F)c1)C(=O)CS2	50.4*	-0.3	97.0	1.9	-0.8	-0.6
O=C(c1ccccc1Cl)N1CCSCCS1(=O)=O	.	-1.3	.	7.8	.	.
Cc1ccc(C(=O)c2cc([N+](=O)[O-])ccc2N2CCOCC2)c(C)c1	25.9	0.8	98.0	7.4	10.2	49.6*
Cc1ccc(NC(=O)c2cc(S(=O)(=O)N3CCCCC3)ccc2N2CCOCC2)cc1S(=O)(=O)N(C)C	.	-0.7	95.0	1.3	-2.0	-0.1
Cc1ccc(CNc2cc(-c3nn4c(C)nnc4s3)ccc2C)s1	-2.8	1.9	105.0	18.1	11.8	.
SMILES	VLA-4 inh	PG9 Ab binder	ABCB6 inh 2	NR1D1 modulator	Exocytosis inh	VLA-4 allo CP
CCCCNc1c2c3c(cccc3n(C)c1=O)C(=O)c1ccccc1-2	-473.1	.	329.0	.	15.8	.
COc1ccc(-c2nnc(SCC(=O)Nc3ccc4cn[nH]c4c3)n2Cc2ccco2)cc1	.	.	.	-3.7	.	.
CC(NC(=O)c1ccccc1F)c1nnc(SCC(=O)Nc2nccs2)n1C (stereo not drawn)	-1.1	-0.1	102.0	-4.0	15.0	3.1
CCc1c(-c2ccccc2F)ncn1CCc1ccccc1OC	.	-1.1	.	-2.0	.	.
C#CCN1CC(N(C)CCOC(=O)CSc2ccccc2)CS1(=O)=O (stereo not drawn)	.	.	.	3.3	.	.
COC(=O)c1cc(-c2ccc(C)c3ccccc23)c(=O)n2c1CCC2	.	.	.	-2.0	.	.
NC(=O)c1c(NC(=O)c2ccccc2)sc2c1CCC2	-10.4	-1.6	91.0	-4.4	3.1	.
